CYP2C19 inhib = inhibitors of human CYP2C19. inhibition, % at 5 µM. CYP2C19 Supersomes, luciferin-H EGE luminescence, 30 min. AID 778. 96,000 tested, 21% active;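 active = CYP2C19 inhibition above a set limit at 5 µM in the primary screen, cut at about 50% in these data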
Target sequence (P33261 whole entry, looked up): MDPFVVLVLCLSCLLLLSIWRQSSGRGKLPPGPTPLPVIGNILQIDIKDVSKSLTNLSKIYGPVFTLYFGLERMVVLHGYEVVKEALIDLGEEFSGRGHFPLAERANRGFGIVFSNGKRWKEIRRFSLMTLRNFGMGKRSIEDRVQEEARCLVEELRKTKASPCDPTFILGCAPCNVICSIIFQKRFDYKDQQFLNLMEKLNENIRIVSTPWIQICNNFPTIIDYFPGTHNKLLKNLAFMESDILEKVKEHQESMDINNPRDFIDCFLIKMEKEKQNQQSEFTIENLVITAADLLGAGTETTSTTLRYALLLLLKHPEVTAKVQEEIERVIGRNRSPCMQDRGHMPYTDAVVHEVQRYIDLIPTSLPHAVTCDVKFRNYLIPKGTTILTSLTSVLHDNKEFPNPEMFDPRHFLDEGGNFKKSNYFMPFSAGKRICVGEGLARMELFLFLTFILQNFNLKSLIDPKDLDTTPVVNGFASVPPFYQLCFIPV
Cav32 inh = inhibitors of human Cav3.2 T-type calcium channel | B-score at 10 µM | 100,000 tested, 4% active | AID 449739 | Cav3.2-expressing cells, Fluo-4 calcium fluorescence FDSS; stronger effect = lower value;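 active = single-dose well whose peak fluorescence ratio is a statistical outlier from its plate by either plate-standardised score or position-corrected B-score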
CYP2C9 inh = human CYP2C9 inhibition. 96,000 tested, 20% active. AID 777. inhibition, % at 5 µM. CYP2C9 Supersomes, luciferin-H conversion, luminescence;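 active = blocking of liver enzyme CYP2C9 beyond about 50% at 5 µM, limit read from the data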
CYP2C19 act = increases human CYP2C19 enzyme activity | activation factor at 5 µM | 96,000 tested, under 10 active | P33261 | recombinant CYP2C19, luciferin-H EGE luminescence; stronger effect = higher value; 0 = fully inhibited enzyme, 1 = untreated enzyme;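 active = activation factor of at least 2 at 5 µM in the primary screen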
CYP2C9 act = CYP2C9 (human) activation; P11712; recombinant CYP2C9, luciferin-H conversion, luminescence; stronger effect = higher value; factor 1 = untreated enzyme, 0 = blocked; activation factor at 5 µM; 96,000 tested, 1.4% active; AID 1024;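 active = activation factor of 2 or more for CYP2C9 at a 5 µM dose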
Of the large screens only hits and unclear results are named; the others gave an inactive call. An excerpt weighted towards active compounds, which were near 27% of everything screened.

COc1ccccc1C(=O)Nc1ccc2c(c1)nc(CCNC(C)=O)n2C	none
COc1ccccc1N1C(=O)CCC1(C#N)c1ccccc1 (stereo not drawn)	none
COc1ccc(-c2cc(-c3ccccc3O)[nH]n2)cc1	none
Cc1ccsc1C1CC(=O)NC2=C1C(=O)CC(C)(C)C2 (stereo not drawn)	none
COC(=O)c1ccccc1NC(=O)CN(C)S(=O)(=O)c1cc(C)ccc1OC	CYP2C19 inhib 93.8, CYP2C9 inh 66.9
Cc1ccc(O)c(CNc2ccccn2)c1	CYP2C19 inhib 67
CC1=C(C(=O)Nc2cccnc2)C(c2ccc3c(c2)OCO3)C2=C(CCCC2=O)N1 (stereo not drawn)	none
CCC(CC)C(=O)Nc1ccccc1NC(C)=O	none
Cc1csc(NC(=O)c2ccccc2O)n1	none
COc1cc2[nH]cc(C(=O)NCc3cccs3)c(=O)c2cc1OC	none (no result: CYP2C19 inhib, CYP2C9 inh, CYP2C19 act, CYP2C9 act)
O=C(CCNS(=O)(=O)c1ccc(Br)s1)N1CCN(c2ccccc2)CC1	Cav32 inh -5.5
COc1nc(Nc2ccc(C(C)=O)cc2)nc(OC)n1	CYP2C19 inhib 50.6, CYP2C9 inh 50.6
COc1ccc(OC)c(N2C(=O)C(Cl)=C(N3CCCCC3)C2=O)c1	CYP2C19 inhib 66.5, CYP2C9 inh 78.1
COc1ccc(-n2c(SCC#N)nc3ccccc3c2=O)cc1	CYP2C9 inh 68
COc1ccc(Cl)cc1Nc1nc(-c2sc(NC(=O)c3ccccc3)nc2C)cs1	CYP2C9 inh 67.7
C=C(C)c1cccc(C(C)(C)NC(=O)NCC2COCCO2)c1 (stereo not drawn)	none (no result: CYP2C19 inhib, CYP2C9 inh, CYP2C19 act, CYP2C9 act)
CCOC(=O)c1ccc(NC(=O)c2ccccc2)cc1	none
O=C(CN1C(=O)c2ccccc2C1=O)Nc1ccccc1C(=O)N1CCCC1	none
Cc1ccc2nc(/C(C#N)=C\c3ccc(N4CCOCC4)o3)[nH]c2c1	Cav32 inh -5 (no result: CYP2C19 inhib, CYP2C9 inh, CYP2C19 act, CYP2C9 act)
COC(=O)CSc1nc(NC(C)C)nc(N2CCOCC2)n1	CYP2C19 inhib 50.4
Cc1c(NS(=O)(=O)c2ccccc2)c(=O)n(-c2ccccc2)n1C	CYP2C19 inhib 53
Cc1ccc(S(=O)(=O)N2CCCC(c3nc(-c4ccc(C)o4)no3)C2)cc1 (stereo not drawn)	CYP2C19 inhib 90, CYP2C9 inh 83
O=C(CN(C(=O)c1ccccc1Cl)C1CCCCC1)Nc1ccc(Cl)c([N+](=O)[O-])c1	Cav32 inh -9.9, CYP2C9 inh 75
CC(C)c1ccc(OCC(=O)NC(=S)Nc2ccc3c4c(cccc24)CC3)cc1	none
CCCCOc1cccc(C(=O)NNC(=S)NC2CCCCC2)c1	Cav32 inh -5.8 (no result: CYP2C19 inhib, CYP2C9 inh, CYP2C19 act, CYP2C9 act)
CCCCCOc1ccc(C(=O)NCC(=O)NCC(=O)OCC)cc1	none
COc1cccc(N(C(=O)c2ccco2)C(C(=O)NC2CCCC2)c2cccnc2)c1 (stereo not drawn)	CYP2C19 inhib 67, CYP2C9 inh 65
COc1ccc(CC(=O)Nc2ccc(/C(C)=N/NC(=O)c3cccc([N+](=O)[O-])c3)cc2)cc1	none
Cc1ccc(-n2c(Cc3cccs3)nnc2SCC(N)=O)cc1	CYP2C19 inhib 55.9
Cc1ccc(Cn2nnc3c(=O)n(CC(=O)c4ccccc4)cnc32)cc1	CYP2C9 inh 60
CCNC(=O)c1nc[nH]c1C(=O)NCC	none
CCCc1nc2oc3c(NCC4CCCO4)ncnc3c2c2c1COC(C)(C)C2 (stereo not drawn)	CYP2C9 inh 52
Nc1ccc(C(=O)OCc2nc3c(ccc4ccccc43)[nH]2)cc1	none (no result: CYP2C19 inhib, CYP2C9 inh, CYP2C19 act, CYP2C9 act)
CCOC(=O)C1CCCN(CC(=O)NC2=Nc3ccccc3N=C(C)C2c2ccccc2)C1 (stereo not drawn)	CYP2C19 inhib 90, Cav32 inh -6.2, CYP2C9 inh 91
Cc1onc(-c2ccccc2Cl)c1C(=O)Nc1cnn(Cc2ccccc2)c1	none
O=C1CN(C(=O)CC2c3ccccc3-c3ccccc32)CC(=O)N1	none
CC#CCCC(=O)N1C=Cc2ccccc2C1C#N (stereo not drawn)	CYP2C19 inhib 66
O=C(Nc1ccccc1-c1ccccc1)c1ccc(NC(=O)c2ccco2)cc1	CYP2C19 inhib 53, Cav32 inh -5.5
Cn1c(=O)c2c(-c3ccccc3)n(-n3cnnc3)cc2n(C)c1=O	none
COc1cc(-c2nc3ccc4ccccc4c3c3c2CCC3)cc(OC)c1OC	none
[O-]/[N+](=C\c1ccc(F)cc1)c1ccccc1	none
COc1cc(CC(=O)OCC(=O)Nc2ncc(Cl)cc2Cl)cc(OC)c1OC	CYP2C19 inhib 67
CCOC(=O)N1CCC(c2cc(=O)n3[nH]cc(C(=O)OC)c3n2)CC1	CYP2C9 inh 62 (no result: Cav32 inh)
CCOC(=O)N1CCN(S(=O)(=O)c2c(C)nn(C)c2C)CC1	none
Cc1ccc2c(N)c(C)ccc2c1	CYP2C19 inhib 67
CC(C)OC(=O)c1cccc(C(=O)OCc2ccco2)n1	none (no result: Cav32 inh)
FC(F)(F)c1ccc(Sc2nnc(-c3cccs3)n2CC2CCCO2)nc1 (stereo not drawn)	CYP2C19 inhib 91, CYP2C9 inh 52
Cc1ccc(S(=O)(=O)CC(=O)c2ccccc2)cc1	CYP2C9 act 2.9 (no result: Cav32 inh)
CCOC(=O)c1ccc(NS(=O)(=O)c2ccc(SC)cc2)cc1	none
COc1ccc(CN2CCN(c3ccccn3)CC2)cc1OCc1ccccc1	none
CCCn1c(-c2cccnc2Cl)nc2cc(Cl)c(Cl)cc21	CYP2C9 inh 56
Cc1cc(NC(=O)CSc2nnc(CNc3ccc(F)cc3)n2C2CCCCC2)no1	none
Cc1ccc2c(c1)-c1c(cnn1CC(=O)N(CCC#N)c1ccccc1)CO2	none
CCOC(=O)n1c(SCC(N)=O)nc2ccccc21	none
N#C/C(=C\c1cn(CCOc2ccccc2)c2ccccc12)C(=O)NCC1CCCO1 (stereo not drawn)	CYP2C19 inhib 58, Cav32 inh -4.4, CYP2C9 inh 92
CCOC(=O)c1nn(-c2ccccc2)c(=O)c2c(N)scc12	none
CCOC(=O)c1c(C)c(C(=O)Nc2ccccc2)c(C)n1CC	none (no result: Cav32 inh)
COc1ccc2c(CC(=O)NCc3ccc4c(c3)OCO4)coc2c1	CYP2C19 inhib 96, CYP2C9 inh 89
COc1cc(/C=N/NC(=O)CSc2cc(C)c(Br)cc2C)ccc1O	CYP2C9 inh 76.1
Cc1noc(/C=C/N(C)C)c1S(=O)(=O)N1CCCC(C(=O)NC(C)c2ccccc2)C1 (stereo not drawn)	CYP2C9 inh 67.5
CC(=O)OC(C(=O)NCc1ccc2c(c1)OCO2)c1ccccc1Cl (stereo not drawn)	CYP2C19 inhib 93, CYP2C9 inh 54
CCOC(=O)C(Cc1ccccc1)NS(=O)(=O)c1ccc(NC(C)=O)cc1 (stereo not drawn)	CYP2C19 inhib 66.7
COCCCNC(=O)C1CCN(C(=O)c2cc3sccc3n2Cc2ccc(F)cc2)CC1	none
O=C(CSc1nnc(-c2cccnc2)n1-c1ccccc1)NCc1ccc2c(c1)OCO2	none
O=C(CCCCCn1c(=O)[nH]c2ccsc2c1=O)NCc1ccc(F)cc1	CYP2C9 inh 88

High-throughput results as filed in PubChem.
